Laboratory results taken from PubChem BioAssay (EPA / NIEHS).
Calls of active or inactive are those of the source. The calls were made as follows: active = hit-call score of the fitted dose curve at least 0.9, where 1 is the maximum; inactive = score below 0.9.

Experiment: BSK_3C_Vis: BioMAP Diversity Plus: 3C Assay for Morphology Visualization (AID 2283025);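 also: fitted both ways so gain or loss versus DMSO counts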
Conditions: primary human endothelial cells (HUVEC)
Description: BSK_3C is a cell-based, multiplexed-readout assay that uses umbilical vein endothelium, a human vascular primary cell, with measurements taken at 24 hours after chemical dosing in a 96-well plate.BSK_3C_Vis is an assay component measured in the BSK_3C assay. It measures NA related to cell morphology using light microscopy technology.Data from the assay component BSK_3C_Vis was analyzed into 1 assay endpoint. This assay endpoint, BSK_3C_Vis, was analyzed with bidirectional fitting relative to DMSO as the negative control and baseline of activity. Using a type of morphology reporter, gain or loss-of-signal activity can be used to understand changes in the background control. Furthermore, this assay endpoint can be referred to as a secondary readout, because this assay has produced multiple assay endpoints where this one serves a background control function. To generalize the intended target to other relatable targets, this assay endpoint is annotated to the cell morphology intended target family, where the subfamily is cell conformation.
The levels of cell surface (or secreted, indicated by the prefix "s") biomarker endpoints were measured by ELISA. Overt cytotoxicity to cells in confluent adherent cultures (all systems other than the BT system) was assessed by measuring total protein levels using sulforhodamine B (SRB) staining in parallel cultures at the time of biomarker measurements, indicated as SRB endpoints. For proliferation assays for adherent cell types, individual cell types are cultured at sub-confluence and relative cell numbers quantified by SRB staining at time points optimized for each system (48 h: 3C and CASM3C systems; 72 h: BT and HDF3CGF systems; 96 h: SAg system). SRB was performed by staining cells with 0.1% SRB after fixation with 10% TCA and reading wells at 560 nm.Viability and proliferation of PBMC (T cells) was quantified by Alamar Blue reduction for the SAg and BT systems. For PBMC viability (referred to as PBMC Cytotoxicity within the assay endpoint names), cells were plated (75,000/well in a 96-well plate) and then chemical samples added for 1 h before addition of activators, SEB and TSST-1 (20 ng/mL final concentration each). Cells were incubated for 90 h. Then, Alamar Blue (20 uL/well) (Invitrogen, Cat DAL1100) was added for 6 h, and the plates were read with a fluorescence microplate reader at 546/580 nm (excitation/emission). For PBMC proliferation, cells were plated and activated as above but incubated for only 16 h prior to addition of Alamar Blue. Plates were read after 6 h.

Row | Compound | outcome | AC50
1 | c1ccc(N=Nc2ccccc2)cc1 | inactive | 
2 | CNC(=O)Oc1cccc2c1OC(C)(C)C2 | inactive | 
3 | N#CC(Br)Br | inactive | 
4 | COc1cc(C=O)cc2c1[C@H](COC(N)=O)[C@]1(OC(C)=O)ON2C[C@H]2[C@@H]1N2C(C)=O |  | 10.3 µM (active)
5 | CCCCCCCCCCCCCN1CC(C)OC(C)C1 (stereo not given) | inactive | 
6 | Nc1ccc([N+](=O)[O-])cc1 | inactive | 
7 | CCCSC(=O)N(CCC)CCC | inactive | 
8 | O=Cc1ccco1 | inactive | 
9 | CCC[CH2][Sn]([Cl])([CH2]CCC)[CH2]CCC |  | 5.57 µM (active)
10 | O=[N+]([O-])C(Br)(CO)CO |  | 37.5 µM (active)
11 | OCCCBr | inactive | 
12 | O=C(Oc1ccc(Br)cc1)N1CCN2CCC1CC2 | inactive | 
13 | CC(C)(C)OOC(=O)c1ccccc1 | inactive | 
14 | COC(=O)c1ccccc1N | inactive | 
15 | O=C(O)C1C2CCC(O2)C1C(=O)O (stereo not given) |  | 9.13 µM (active)
16 | O=C(Nc1ccccc1)c1ccccc1I | inactive | 
17 | ClC1=C(Cl)[C@]2(Cl)[C@H]3[C@H]([C@@H]4C=C[C@H]3C4)[C@@]1(Cl)C2(Cl)Cl | inactive | 
18 | O=P(OCCCl)(OCCCl)OCCCl | inactive | 
19 | CC(C)(OOC(C)(C)c1ccccc1)c1ccccc1 |  | 37.5 µM (active)
20 | Cc1ccc(N)cc1 | inactive | 

Row | Compound | outcome | AC50
21 | CC(C)(C)C(O)(CCc1ccc(Cl)cc1)Cn1cncn1 (stereo not given) | inactive | 
22 | CN(C)[C@@H]1C(=O)C(C(N)=O)=C(O)[C@@]2(O)C(=O)C3=C(O)c4c(O)cccc4[C@@](C)(O)[C@H]3C[C@@H]12 | inactive | 
23 | CCCCC(CC)COC(=O)c1ccc(C(=O)OCC(CC)CCCC)c(C(=O)OCC(CC)CCCC)c1 (stereo not given) | inactive | 
24 | Nc1ccc(Oc2ccc(N)cc2)cc1 | inactive | 
25 | ClCCOCCCl | inactive | 
26 | Cc1ccc(N=C=O)cc1N=C=O | inactive | 
27 | CS(=O)(=O)NC(=O)c1cc(Oc2ccc(C(F)(F)F)cc2Cl)ccc1[N+](=O)[O-] | inactive | 
28 | CC(O)CCO (stereo not given) | inactive | 
29 | C1=Cc2cccc3cccc1c23 | inactive | 
30 | Nc1ccc(N=Nc2ccccc2)cc1 | inactive | 
31 | CC(C)COC(=O)c1ccccc1C(=O)OCC(C)C | inactive | 
32 | CN(C)c1ccc(C(=O)c2ccc(N(C)C)cc2)cc1 |  | 5.81 µM (active)
33 | Oc1ccccc1Cl | inactive | 
34 | c1ccc2c(c1)-c1cccc3cccc-2c13 | inactive | 
35 | Clc1ccc(C(c2ccc(Cl)cc2)C(Cl)Cl)cc1 |  | 37.3 µM (active)
36 | CCNS(=O)(=O)C(F)(F)C(F)(F)C(F)(F)C(F)(F)C(F)(F)C(F)(F)C(F)(F)C(F)(F)F | inactive | 
37 | CCC(C)c1ccc(O)cc1 (stereo not given) | inactive | 
38 | Nc1ccc(Cl)cc1N | inactive | 
39 | Cc1ccc([N+](=O)[O-])cc1 | inactive | 
40 | CN(C)C(=O)Nc1ccc(Cl)cc1 | inactive | 
